{"source": "PubChem BioAssay AID743150", "about": "(Broad Institute, 2013)", "note": "Potency and affinity values are given separately. Unmarked numbers belong to inactive results. How the calls were made is not given here.", "data": [{"assay": "OVCAR4 cell viability loss – plate reader, dry powder, SA11, cytotoxicity control for PAX8 inhibitor project, dose response (AID 743150)", "conditions": "series mostly up to 35 µM; activity change, negative = cytotoxicity: at the top concentration", "values": [{"smiles": "N#C[C@@H]1[C@@H](c2ccc(-c3ccccc3F)cc2)[C@@H](CO)N1C(=O)C1CCC1", "activity change, negative = cytotoxicity": "3.27%"}, {"smiles": "O=C(C[C@H]1CC[C@H]2[C@@H](COC[C@@H](O)CN2S(=O)(=O)c2cccc(Cl)c2)O1)Nc1ccc(-c2ccccc2)cc1", "activity change, negative = cytotoxicity": "-2.05%"}, {"smiles": "COc1cccc(C#Cc2ccc([C@H]3[C@@H](C#N)N(C(=O)c4ccccn4)[C@@H]3CO)cc2)c1", "activity change, negative = cytotoxicity": "28.9%"}, {"smiles": "O=C(/C=C/c1ccccc1)Nc1cccc(C(=O)O)c1", "activity change, negative = cytotoxicity": "-28.6% [at 50 µM]"}, {"smiles": "O=C1/C(=C/c2ccccc2F)SC(=S)N1CC(=O)N1CCCCC1c1cccnc1", "note": "(configuration not stated)", "activity change, negative = cytotoxicity": "11% [at 50 µM]"}, {"smiles": "Cc1ccc(S(=O)(=O)Nc2ccc3c(c2)C(=O)N([C@@H](C)CO)C[C@H](C)[C@@H](CN(C)C(=O)Nc2cccc4ccccc24)OCCCC[C@@H](C)O3)cc1", "activity change, negative = cytotoxicity": "-17.1%"}, {"smiles": "COc1ccc(S(=O)(=O)N2CCCCN3[C@H](CO)[C@H](c4ccc(C#CC(C)C)cc4)[C@H]3C2)cc1", "activity change, negative = cytotoxicity": "12.5%"}, {"smiles": "COc1cccc(C#Cc2ccc([C@@H]3[C@H](C#N)N(C(=O)c4ccccn4)[C@H]3CO)cc2)c1", "activity change, negative = cytotoxicity": "11.8%"}, {"smiles": "C[C@H](CO)N1C[C@H](C)[C@@H](CN(C)Cc2ccc(-c3ccccc3)cc2)Oc2ccc(NC(=O)C3CC3)cc2CC1=O", "activity change, negative = cytotoxicity": "21.6%"}, {"smiles": "COc1cccc(C#Cc2ccc([C@@H]3[C@@H](C#N)N(C(=O)C4CCCCC4)[C@@H]3CO)cc2)c1", "activity change, negative = cytotoxicity": "-5.64%"}, {"smiles": "CCc1ccc(/C=C2\\SC(=S)N(CCCC(=O)N(CCO)c3ccccc3)C2=O)cc1", "activity change, negative = cytotoxicity": "-71.7% [at 50 µM]"}, {"smiles": "C[C@H](CO)N1C[C@H](C)[C@@H](CN(C)S(=O)(=O)c2ccc(-c3ccccc3)cc2)OCc2cn(nn2)CCCC1=O", "activity change, negative = cytotoxicity": "16.7%"}, {"smiles": "COc1ccc(S(=O)(=O)Nc2ccc3c(c2)CC(=O)N([C@@H](C)CO)C[C@@H](C)[C@@H](CN(C)Cc2ccc(-c4ccccc4)cc2)O3)cc1", "activity change, negative = cytotoxicity": "-8.32%"}, {"smiles": "O=C(N1CCCCC1)[C@@]1(CCS(=O)(=O)c2ccccc2)N=C(c2ccc(OCCCO)cc2)O[C@H]1c1ccccc1", "activity change, negative = cytotoxicity": "1.84% [at 50 µM]"}, {"smiles": "C[C@H](CO)N1C[C@H](C)[C@@H](CN(C)S(=O)(=O)c2ccc(Cl)cc2)OCCCC[C@H](C)Oc2ccc(NS(=O)(=O)c3ccccc3)cc2C1=O", "activity change, negative = cytotoxicity": "-9.96%"}, {"smiles": "Cc1nc2sc(C(c3ccco3)N3CCN(C(c4ccccc4)c4ccccc4)CC3)c(O)n2n1", "note": "(configuration not stated)", "activity change, negative = cytotoxicity": "-12.4% [at 50 µM]"}, {"smiles": "N#C[C@H]1[C@@H](c2ccc(C3=CCCC3)cc2)[C@@H](CO)N1C(=O)NC1CCCCC1", "activity change, negative = cytotoxicity": "-6.6%"}]}]}
